Results filed as inconclusive are left out. Where a call stands in place of a potency, no number is given. Active and inactive are the calls of the source. Calls come from the whole dose curve; as a rule, active = well fitted activation curve with a large enough effect; inconclusive = small, poorly fitted or top-dose-only effect; inactive = no such curve, though single readings can be large or run the other way.
Potency is the fitted concentration of half-maximal effect.

The nature of the experiment: qHTS Assay for Identifying a Potential Treatment of Ataxia-Telangiectasia: Secondary assay (no NCS) hit validation.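 Note: phosphorylated KAP1 signal as a proxy for ATM-like kinase activity.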 To be noted: A-T patient fibroblasts, AlphaLISA, no DNA damage added, 90 min; series mostly up to 76.9 µM. The method in brief: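 Without NCS-induced DNA breaks, ATM-like activity scored as phospho-KAP1 AlphaLISA signal (pKAP1/total KAP1 bead pair) in ATM-null F2112 fibroblasts; compound series up to 76.7 uM final, 37C incubation, lysates read on AlphaScreen protocol.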
On the technique in general: Quantitative high-throughput screening tests each substance at several concentrations.
For the molecule `COc1cccc(/C=N/NC(=O)c2cc3cc([N+](=O)[O-])ccc3s2)c1O`, the Potency was 46.3 µM (active).
Under `COc1ccc(C2/C=C\CN(S(=O)(=O)c3ccc4ccccc4c3)CC(=O)N2Cc2ccc(F)cc2)cc1` (stereo not given) stands 41.2 µM (active).
In the case of `CCc1oc(C(=O)OC)cc1CSC(=N)N`, the Potency result was “inactive”.
On to `CC(C)(C)n1nc2c(c1NC(=O)C1CC(=O)N(c3ccc(Cl)cc3)C1)CS(=O)(=O)C2` (stereo not given), for which the Potency entry was “inactive”.
Under `CC(=O)c1sc2nc(C)c3c(c2c1N)CCCC3` stands “inactive”.
For the molecule `CCC12CN(C(=O)c3ccc([N+](=O)[O-])cc3)CC(CC)(CN(C(=O)c3ccc([N+](=O)[O-])cc3)C1)C2=O`, the Potency was 0.207 µM (active).
Under `Cc1ccc(C)c(-c2csc(Nc3ncccn3)n2)c1` stands “inactive”; under `C/C(CCC1CC(C)OC1=O)=N\NC(N)=S` (stereo not given), “inactive”.
As to `Clc1cccc(Cl)c1CSc1nnc(-c2ccncc2)s1`, the Potency is 41.2 µM (active).
Then `Cc1ccc(-c2noc(CCC(=O)NC3CCN(Cc4ccccc4)CC3)n2)cc1`, with “inactive”; and `CCOc1cc(/C=C/c2nc3ccccc3c(=O)[nH]2)ccc1O`, with “inactive”; and `Fc1ccc(C2=NOC(c3nnc(-c4ccccc4)o3)C2)cc1` (stereo not given), with “inactive”.
Under `Cc1nn(-c2ccccc2)c2nc(C(Cl)(Cl)Cl)[nH]c(=O)c12` stands “inactive”.
Under `COc1ccccc1[C@H]1C(c2cccc(Cl)c2)=NN(c2ccccc2)[C@@H]1CO` stands “inactive”; under `COC(=O)CCc1c(C)c(C(=O)c2cc(OC)c(OC)c(OC)c2)c2ccccn12`, “inactive”; under `O=C1NC(NS(=O)(=O)c2ccc(Cl)cc2)(C(F)(F)F)C(=O)N1CCc1ccccc1` (stereo not given), “inactive”.
Take `CNC(=O)/C=C/c1cc(C(=O)c2ccc(Cl)cc2Cl)cn1C`: the Potency result was “inactive”.
Under `CCOc1ccc(C(=O)NC(=S)Nc2cccnc2)cc1[N+](=O)[O-]` stands “inactive”; under `Cc1c(Cc2ccccc2)c(NCCCO)n2c(nc3ccccc32)c1C#N`, “inactive”.
Under `CCC(=O)NC1=C(Cl)C(=O)C(NC(=O)CC)=C(Cl)C1=O` stands “inactive”.
Then `COc1ccc(N2CCN(C(=O)c3cc4cc(Cl)ccc4[nH]3)CC2)cc1`, with “inactive”; and `N#Cc1c2c(c(-n3cnc4ccccc43)n3c1nc1ccccc13)CCC2`, with “inactive”.
Regarding `CC(C)(C)C1CCC2(CC1)SCC(=O)N2c1ccccc1` (stereo not given), the Potency result was “inactive”.
With `COc1ccccc1C(=O)NC(=O)Nc1cccc(Cl)c1`, the Potency entry is “inactive”.
Then `CCCc1nn(C)c(C(=O)Nc2ccc(C(C)(C)C)cc2)c1Cl`, with “inactive”; and `NCC(=O)c1cccc2ccc[n+]([O-])c12`, with “inactive”.
With `CCOC(=O)N1CCC(NC(=O)C2CCN(S(=O)(=O)c3cccc4cccnc34)CC2)CC1`, the Potency entry is “inactive”.
Take `CCn1c(SCc2cccc(F)c2)nnc1-c1ccncc1`: the Potency result was “inactive”.
With `CCOc1ccc(NC2=CC(=O)CCC2)cc1`, the Potency result was “inactive”.
Then `CCN1C/C(=C/c2sccc2C)c2nc3ccccc3c(C(=O)O)c2C1`, with 16.4 µM (active).
In the case of `O=C(CNCc1cccs1)Nc1cc(S(=O)(=O)N2CCCC2)ccc1Cl`, the Potency result was “inactive”.
In the case of `CCCN1C2CCCC1CC(NC(=S)Nc1cccc(C)c1C)C2` (stereo not given), the Potency result was “inactive”.
For the molecule `O=C(NC(=O)c1c(F)cccc1F)Nc1ccccc1SC(F)F`, the Potency result is “inactive”.
Then `CC(C)C1CC(CCN)(c2ccccc2)CCO1` (stereo not given), with “inactive”; and `Cc1cc2nc3ccc(=[N+](C)C)cc-3sc2cc1N`, with “inactive”.
